What was measured:
[1] = target: Serine/threonine-protein kinase MARK2 (Homo sapiens) (UniProt Q7KZI7); conditions: at 1 µM
[2] = target: PAS domain-containing serine/threonine-protein kinase (Homo sapiens) (UniProt Q96RG2); conditions: at 0.1 µM
[3] = target: PAS domain-containing serine/threonine-protein kinase (Homo sapiens) (UniProt Q96RG2); conditions: at 1 µM
[4] = target: Phosphorylase b kinase gamma catalytic chain, skeletal muscle/heart isoform (Homo sapiens) (UniProt Q16816); conditions: at 0.1 µM
[5] = target: Phosphorylase b kinase gamma catalytic chain, skeletal muscle/heart isoform (Homo sapiens) (UniProt Q16816); conditions: at 1 µM
[6] = target: T1, Phosphorylase b kinase gamma catalytic chain, liver/testis isoform (Homo sapiens) (UniProt P15735); conditions: at 0.1 µM
T1 sequence (whole entry): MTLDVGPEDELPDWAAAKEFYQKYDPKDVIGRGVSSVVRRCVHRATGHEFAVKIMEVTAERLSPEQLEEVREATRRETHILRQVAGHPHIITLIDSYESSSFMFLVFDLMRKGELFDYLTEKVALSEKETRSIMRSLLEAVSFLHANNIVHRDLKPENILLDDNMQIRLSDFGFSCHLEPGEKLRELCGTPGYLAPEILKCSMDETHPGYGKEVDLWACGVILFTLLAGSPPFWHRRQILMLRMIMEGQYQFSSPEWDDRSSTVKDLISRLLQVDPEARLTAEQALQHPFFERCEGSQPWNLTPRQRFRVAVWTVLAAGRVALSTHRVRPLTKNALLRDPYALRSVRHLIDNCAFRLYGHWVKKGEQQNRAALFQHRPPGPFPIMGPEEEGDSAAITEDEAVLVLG

[7] = target: T1, Phosphorylase b kinase gamma catalytic chain, liver/testis isoform (Homo sapiens); conditions: at 1 µM
[8] = target: Serine/threonine-protein kinase pim-1 (Homo sapiens) (UniProt P11309); conditions: at 0.1 µM
[9] = target: Serine/threonine-protein kinase pim-1 (Homo sapiens) (UniProt P11309); conditions: at 1 µM
[10] = target: Serine/threonine-protein kinase pim-2 (Homo sapiens) (UniProt Q9P1W9); conditions: at 0.1 µM;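 further: reported value is the mean percent inhibition of PIM2, measured in the GSK PKIS kinase inhibitor set screen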
Serine/threonine-protein kinase pim-2 (Homo sapiens), sequence (Q9P1W9 whole entry, looked up): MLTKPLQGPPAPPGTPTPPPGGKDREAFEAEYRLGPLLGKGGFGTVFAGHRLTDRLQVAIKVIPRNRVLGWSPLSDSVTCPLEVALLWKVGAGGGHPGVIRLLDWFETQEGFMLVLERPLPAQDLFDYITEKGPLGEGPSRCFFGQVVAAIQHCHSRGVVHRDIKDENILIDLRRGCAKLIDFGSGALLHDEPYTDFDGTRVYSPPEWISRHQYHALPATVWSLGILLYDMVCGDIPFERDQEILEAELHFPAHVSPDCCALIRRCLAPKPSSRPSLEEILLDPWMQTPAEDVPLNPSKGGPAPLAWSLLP

Serine/threonine-protein kinase pim-1 (Homo sapiens), sequence (P11309 whole entry, looked up): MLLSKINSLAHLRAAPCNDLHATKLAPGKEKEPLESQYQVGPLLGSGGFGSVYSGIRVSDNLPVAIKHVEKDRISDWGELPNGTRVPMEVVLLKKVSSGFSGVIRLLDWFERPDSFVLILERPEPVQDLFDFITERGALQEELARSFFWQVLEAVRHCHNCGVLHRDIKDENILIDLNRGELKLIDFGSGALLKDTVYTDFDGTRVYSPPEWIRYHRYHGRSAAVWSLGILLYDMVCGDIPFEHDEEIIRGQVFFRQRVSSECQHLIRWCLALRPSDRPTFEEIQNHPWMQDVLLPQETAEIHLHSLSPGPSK
PAS domain-containing serine/threonine-protein kinase (Homo sapiens), sequence (Q96RG2 whole entry, the tested form may be a part, canonical isoform): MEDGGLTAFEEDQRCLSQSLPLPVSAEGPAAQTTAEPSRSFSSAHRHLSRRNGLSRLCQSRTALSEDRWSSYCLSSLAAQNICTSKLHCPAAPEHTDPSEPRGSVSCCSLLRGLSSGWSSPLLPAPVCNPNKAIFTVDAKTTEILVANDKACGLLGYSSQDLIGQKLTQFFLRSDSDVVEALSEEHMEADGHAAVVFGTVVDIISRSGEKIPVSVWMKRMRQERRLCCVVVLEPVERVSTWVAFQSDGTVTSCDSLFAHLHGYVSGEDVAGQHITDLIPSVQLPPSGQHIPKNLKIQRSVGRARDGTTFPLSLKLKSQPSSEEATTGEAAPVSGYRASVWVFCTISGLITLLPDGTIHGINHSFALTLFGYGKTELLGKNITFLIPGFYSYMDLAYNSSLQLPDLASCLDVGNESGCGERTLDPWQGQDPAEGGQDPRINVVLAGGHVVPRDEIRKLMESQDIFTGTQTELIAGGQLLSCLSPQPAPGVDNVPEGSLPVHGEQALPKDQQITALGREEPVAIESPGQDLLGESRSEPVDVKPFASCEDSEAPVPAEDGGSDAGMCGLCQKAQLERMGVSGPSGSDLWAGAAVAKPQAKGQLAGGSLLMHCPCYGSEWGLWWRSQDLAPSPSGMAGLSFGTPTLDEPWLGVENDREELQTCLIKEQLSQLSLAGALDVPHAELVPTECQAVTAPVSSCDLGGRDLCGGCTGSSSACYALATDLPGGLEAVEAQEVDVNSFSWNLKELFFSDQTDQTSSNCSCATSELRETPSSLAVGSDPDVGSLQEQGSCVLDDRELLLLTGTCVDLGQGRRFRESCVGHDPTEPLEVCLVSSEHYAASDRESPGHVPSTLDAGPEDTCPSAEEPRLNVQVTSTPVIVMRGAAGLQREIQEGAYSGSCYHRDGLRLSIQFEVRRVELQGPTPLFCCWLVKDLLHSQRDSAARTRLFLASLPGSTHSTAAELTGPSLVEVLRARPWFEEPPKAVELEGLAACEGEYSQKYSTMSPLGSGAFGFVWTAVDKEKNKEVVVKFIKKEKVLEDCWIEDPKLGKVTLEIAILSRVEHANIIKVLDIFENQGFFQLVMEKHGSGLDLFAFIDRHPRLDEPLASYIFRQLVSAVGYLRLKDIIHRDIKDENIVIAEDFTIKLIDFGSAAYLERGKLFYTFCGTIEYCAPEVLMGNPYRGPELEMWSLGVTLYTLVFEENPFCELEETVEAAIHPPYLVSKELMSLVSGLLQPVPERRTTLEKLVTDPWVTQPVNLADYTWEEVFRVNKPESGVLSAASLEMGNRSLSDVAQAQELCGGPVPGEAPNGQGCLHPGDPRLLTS
Phosphorylase b kinase gamma catalytic chain, skeletal muscle/heart isoform (Homo sapiens), sequence (Q16816 whole entry, looked up, canonical isoform): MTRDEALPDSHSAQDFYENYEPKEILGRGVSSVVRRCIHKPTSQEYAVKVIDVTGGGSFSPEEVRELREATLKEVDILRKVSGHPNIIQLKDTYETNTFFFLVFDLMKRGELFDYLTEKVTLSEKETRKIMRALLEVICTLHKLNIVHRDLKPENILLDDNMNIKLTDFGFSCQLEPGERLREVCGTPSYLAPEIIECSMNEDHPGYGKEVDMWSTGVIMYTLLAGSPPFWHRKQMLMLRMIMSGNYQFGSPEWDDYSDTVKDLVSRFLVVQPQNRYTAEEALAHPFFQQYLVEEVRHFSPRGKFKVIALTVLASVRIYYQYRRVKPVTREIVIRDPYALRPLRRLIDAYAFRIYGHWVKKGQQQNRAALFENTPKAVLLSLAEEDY
Serine/threonine-protein kinase MARK2 (Homo sapiens), sequence (Q7KZI7 whole entry, the tested form may be a part): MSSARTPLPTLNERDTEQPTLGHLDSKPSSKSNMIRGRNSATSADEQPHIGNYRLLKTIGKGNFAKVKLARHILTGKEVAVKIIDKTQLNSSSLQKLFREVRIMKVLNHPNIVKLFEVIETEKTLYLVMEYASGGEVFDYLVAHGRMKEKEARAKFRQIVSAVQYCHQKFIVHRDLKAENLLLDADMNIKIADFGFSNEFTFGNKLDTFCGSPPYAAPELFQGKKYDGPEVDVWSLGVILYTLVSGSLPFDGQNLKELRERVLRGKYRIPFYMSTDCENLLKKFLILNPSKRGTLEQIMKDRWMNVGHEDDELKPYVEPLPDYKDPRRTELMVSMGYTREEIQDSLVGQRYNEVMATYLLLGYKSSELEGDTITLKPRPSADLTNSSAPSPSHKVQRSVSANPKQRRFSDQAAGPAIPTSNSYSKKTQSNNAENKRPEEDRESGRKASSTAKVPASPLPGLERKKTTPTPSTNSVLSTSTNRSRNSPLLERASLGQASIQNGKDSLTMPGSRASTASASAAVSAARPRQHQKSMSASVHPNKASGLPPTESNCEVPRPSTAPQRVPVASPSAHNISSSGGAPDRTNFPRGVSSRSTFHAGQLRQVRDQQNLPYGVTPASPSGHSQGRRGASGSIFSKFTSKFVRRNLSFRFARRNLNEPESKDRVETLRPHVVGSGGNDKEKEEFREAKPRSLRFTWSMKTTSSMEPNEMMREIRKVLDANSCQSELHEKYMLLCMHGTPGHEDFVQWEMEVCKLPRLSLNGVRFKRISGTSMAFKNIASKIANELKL

SMILES: COc1cc(C)c(NC(=O)CN(C)C)cc1Nc1nc(Nc2cccc(F)c2C(N)=O)c2cc[nH]c2n1
- inhibition [1]: -0.1%
- inhibition [2]: -0.35%
- inhibition [3]: -3.17%
- inhibition [4]: 8.46%
- inhibition [5]: 43.5%
- inhibition [6]: 4.74%
- inhibition [7]: 8.82%
- inhibition [8]: 8.2%
- inhibition [9]: 43.2%
- inhibition [10]: 0.16%

SMILES: Fc1cccc(COc2ccc(Nc3ncnc4cc(-c5ccc[nH]5)sc34)cc2Cl)c1
- inhibition [1]: 2.66%
- inhibition [2]: -0.58%
- inhibition [3]: -0.43%
- inhibition [4]: 3.19%
- inhibition [5]: 3.62%
- inhibition [6]: 2.24%
- inhibition [7]: 2.18%
- inhibition [8]: -0.5%
- inhibition [9]: 1.01%
- inhibition [10]: -3.43%

SMILES: CS(=O)(=O)CCNCc1ccc(-c2ccc3ncnc(Nc4ccc(OCc5ccccc5)c(Cl)c4)c3c2)o1
- inhibition [1]: 3.76%
- inhibition [2]: 0.71%
- inhibition [3]: 0.11%
- inhibition [4]: 1.63%
- inhibition [5]: 6.13%
- inhibition [6]: -1.65%
- inhibition [7]: -2.44%
- inhibition [8]: 0.36%
- inhibition [9]: 1.78%
- inhibition [10]: -0.34%

SMILES: COc1ccc(-c2coc3ncnc(N)c23)cc1
- inhibition [1]: 2.28%
- inhibition [2]: -0.15%
- inhibition [3]: -1.42%
- inhibition [4]: 3.44%
- inhibition [5]: 6.53%
- inhibition [6]: 4.41%
- inhibition [7]: 2.09%
- inhibition [8]: 1.29%
- inhibition [9]: 1.42%
- inhibition [10]: 0.43%

SMILES: COc1cc2c(cc1Nc1nc(N3CCc4ccccc43)c3cc[nH]c3n1)N(C(=O)CN(C)C)CC2
- inhibition [1]: 0.39%
- inhibition [2]: 1.45%
- inhibition [3]: -0.16%
- inhibition [5]: 3.14%
- inhibition [6]: 3.23%
- inhibition [7]: 0.08%
- inhibition [8]: 0.66%
- inhibition [9]: -0.15%
- inhibition [10]: -0.35%

SMILES: COc1ccc(-c2ccncc2)cc1C(N)=O
- inhibition [1]: 0.17%
- inhibition [2]: -0.78%
- inhibition [3]: -0.33%
- inhibition [4]: 2.55%
- inhibition [5]: 3.87%
- inhibition [6]: 5.73%
- inhibition [7]: 5.45%
- inhibition [8]: 0.06%
- inhibition [9]: 2.13%
- inhibition [10]: -0.49%

SMILES: NCc1ccc(-c2nc(-c3ccc(Cl)c(O)c3)c(-c3ccncc3)[nH]2)cc1
- inhibition [1]: 2.58%
- inhibition [2]: 0.34%
- inhibition [3]: -0.1%
- inhibition [4]: 0.14%
- inhibition [5]: 3.18%
- inhibition [6]: 0.02%
- inhibition [7]: -1.08%
- inhibition [8]: 1.18%
- inhibition [9]: 0.18%
- inhibition [10]: -0.05%

SMILES: CCn1c(-c2nonc2N)nc2cncc(C(=O)N3CCNCC3)c21
- inhibition [1]: 2.03%
- inhibition [2]: -1.71%
- inhibition [3]: -0.89%
- inhibition [4]: 3.09%
- inhibition [5]: 4.51%
- inhibition [6]: 8.34%
- inhibition [7]: 7.28%
- inhibition [8]: 0.31%
- inhibition [9]: 2.05%
- inhibition [10]: -0.98%

SMILES: Nc1nc(-c2ccc3c(c2)C(=Cc2cc(Br)c(O)c(Br)c2)C(=O)N3)cs1
- inhibition [1]: 0.67%
- inhibition [2]: -0.9%
- inhibition [3]: -1.85%
- inhibition [4]: 3.78%
- inhibition [5]: 5.21%
- inhibition [6]: -3.21%
- inhibition [7]: -2.57%
- inhibition [8]: 3.74%
- inhibition [9]: 25.6%
- inhibition [10]: 10.8%

SMILES: CN(C)c1cc2c(Nc3ccc4nc(Cc5ccccc5)[nH]c4c3)ncnc2cn1
- inhibition [1]: 1.13%
- inhibition [2]: 0.02%
- inhibition [3]: -2.17%
- inhibition [4]: 7.34%
- inhibition [5]: 13.4%
- inhibition [6]: 5.65%
- inhibition [7]: 5.19%
- inhibition [8]: 1.36%
- inhibition [9]: 3.18%
- inhibition [10]: -0.82%

SMILES: O=C1NC(=O)C(c2cccc(Cl)c2)=C1Nc1ccc(O)c(Cl)c1
- inhibition [1]: 16.3%
- inhibition [2]: 1.02%
- inhibition [3]: 0.49%
- inhibition [4]: 2.04%
- inhibition [5]: 6.07%
- inhibition [6]: 1.35%
- inhibition [7]: -1.03%
- inhibition [8]: 1.35%
- inhibition [9]: 3.87%
- inhibition [10]: 0.87%

SMILES: COc1cc2ncn(-c3cc(OCc4ccccc4Cl)c(C(N)=O)s3)c2cc1OC
- inhibition [1]: 6.01%
- inhibition [2]: -0.4%
- inhibition [3]: -0.88%
- inhibition [4]: 3.72%
- inhibition [5]: 5.84%
- inhibition [6]: -0.8%
- inhibition [7]: 1.21%
- inhibition [8]: 0.77%
- inhibition [9]: 2.71%
- inhibition [10]: 1.11%

SMILES: O=C1NC(=O)C(c2ccc(Cl)cc2)=C1Nc1ccc(Cl)c(C(=O)O)c1
- inhibition [1]: 2.17%
- inhibition [2]: -0.66%
- inhibition [3]: -1.05%
- inhibition [4]: -1.07%
- inhibition [5]: 1.44%
- inhibition [6]: -3.95%
- inhibition [7]: -5.8%
- inhibition [8]: -0.65%
- inhibition [9]: -0.5%
- inhibition [10]: 1.05%

SMILES: CS(=O)(=O)CCN(CC#N)Cc1ccc(-c2ccc3ncnc(Nc4ccc(OCc5cccc(F)c5)c(Cl)c4)c3c2)o1
- inhibition [1]: -1.1%
- inhibition [2]: -0.15%
- inhibition [3]: -0.89%
- inhibition [4]: 2.68%
- inhibition [5]: 5.37%
- inhibition [6]: 1.91%
- inhibition [7]: 1.52%
- inhibition [8]: -1.56%
- inhibition [9]: -0.76%
- inhibition [10]: -4.12%

SMILES: NC(=O)c1ccc(-c2nc(-c3ccccn3)c(-c3ccc4c(c3)OCO4)[nH]2)cc1
- inhibition [1]: -0.45%
- inhibition [2]: 0.34%
- inhibition [3]: 1.31%
- inhibition [4]: 2.92%
- inhibition [5]: 4.79%
- inhibition [6]: 3.32%
- inhibition [7]: 3.73%
- inhibition [8]: -0.68%
- inhibition [9]: 0.92%
- inhibition [10]: 0.03%

SMILES: COc1ccc2cc(-c3c(-c4ccncc4)nc(-c4ccc([S+](C)[O-])cc4)n3C)ccc2c1 (stereo not drawn)
- inhibition [1]: 2.02%
- inhibition [2]: 0.01%
- inhibition [3]: -1.68%
- inhibition [4]: 2.27%
- inhibition [6]: 4.08%
- inhibition [7]: 1.1%
- inhibition [8]: -0.22%
- inhibition [9]: 0.54%
- inhibition [10]: -0.02%

SMILES: CC1=C(C(=O)Nc2ccc3[nH]ncc3c2)C(c2ccc(Cl)c(Cl)c2)CC(=O)N1 (stereo not drawn)
- inhibition [1]: 3.36%
- inhibition [2]: -0.49%
- inhibition [3]: -1.74%
- inhibition [4]: 1.04%
- inhibition [5]: 2.45%
- inhibition [6]: 2.86%
- inhibition [7]: -0.26%
- inhibition [8]: -0.12%
- inhibition [9]: 0.22%
- inhibition [10]: 0.05%
